Laboratory results as given in PubChem BioAssay (EPA / NIEHS).
Values joined by “and” are separate entries in the source; they are usually repeats but may differ in a detail not shown here. Equal entries are not always repeated. A structure can be active in one record and inactive in another. Active and inactive are the calls of the source. How the source made its calls: active means hit-call score of the fitted dose curve at least 0.9, where 1 is the maximum; inactive means score below 0.9.

These molecules were tested on Tumor necrosis factor (Homo sapiens) (UniProt P01375) (assay: BSK_BT_xTNFa: BioMAP Diversity Plus: BT Assay for Tumor necrosis factor alpha (TNF-alpha) Biomarker Activity (AID 2284230)). Conditions: primary human B cells with PBMC.
Method in brief: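 Human primary co-culture of B cells and peripheral blood mononuclear cells; TNF-alpha in supernatant, 24 h post-dose, Luminex multiplex; DMSO = baseline.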

Chain of Tumor necrosis factor (Homo sapiens) (P01375 whole entry, looked up): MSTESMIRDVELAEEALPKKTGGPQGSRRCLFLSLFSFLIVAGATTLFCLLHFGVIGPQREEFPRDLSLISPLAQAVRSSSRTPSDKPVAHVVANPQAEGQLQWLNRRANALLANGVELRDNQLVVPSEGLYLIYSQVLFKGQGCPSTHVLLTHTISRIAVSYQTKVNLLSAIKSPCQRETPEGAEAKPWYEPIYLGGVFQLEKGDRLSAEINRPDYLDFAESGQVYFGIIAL

Structure (SMILES) | outcome | AC50
Nc1ccc(-c2ccc(N)c(N)c2)cc1N | inactive | –
O=c1[nH]c(Cl)c(Cl)cc1Cl | inactive | –
O=C(O)CCCc1ccc(N(CCCl)CCCl)cc1 | – | 23.6 µM (active) and 20 µM (active)
COC(C)(C)CCC[C@H](C)C/C=C/C(C)=C/C(=O)OC(C)C | – | 32.5 µM (active)
O=P1(NCCCl)OCCCN1CCCl (stereo not drawn) | inactive | –
O=S(=O)(c1ccccc1)c1ccccc1 | inactive | –
Clc1ccc(-c2ccccc2)cc1 | inactive | –
Oc1cc(Cl)ccc1Cl | inactive | –

Each molecule was assayed on Vascular cell adhesion molecule 1 (VCAM1), VCAM1 (gene 7412) (assay: BSK_MyoF_VCAM1: BioMAP Diversity Plus: MyoF Assay for Vascular cell adhesion molecule 1 (VCAM1) Biomarker Activity (AID 2284231)). Conditions: primary human lung fibroblasts.
Method in brief: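 Steps: fibroblasts from human lung exposed to compound; biomarker quantified by ELISA at 24 h; values analysed for upward change over the DMSO baseline.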

Structure (SMILES) | AC50 | outcome
Nc1ccc(-c2ccc(N)c(N)c2)cc1N | 20 µM (active) | –
O=c1[nH]c(Cl)c(Cl)cc1Cl | – | inactive
O=C(O)CCCc1ccc(N(CCCl)CCCl)cc1 | 24.4 µM (active) and 30.1 µM (active) | –
COC(C)(C)CCC[C@H](C)C/C=C/C(C)=C/C(=O)OC(C)C | 27.1 µM (active) | –
O=P1(NCCCl)OCCCN1CCCl (stereo not drawn) | – | inactive
O=S(=O)(c1ccccc1)c1ccccc1 | – | inactive
Clc1ccc(-c2ccccc2)cc1 | – | inactive
Oc1cc(Cl)ccc1Cl | – | inactive

The molecules below were run on Collagen I, COL1A1 (gene 1277) (assay: BSK_MyoF_CollagenI: BioMAP Diversity Plus: MyoF Assay for Collagen I Biomarker Activity (AID 2284238)). Conditions: primary human lung fibroblasts.
Method in brief: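 Multiplexed primary human lung fibroblast system; Collagen I measured by ELISA at 24 h post-dose. Increases are referenced to DMSO.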

Structure (SMILES) | outcome
Nc1ccc(-c2ccc(N)c(N)c2)cc1N | inactive
O=c1[nH]c(Cl)c(Cl)cc1Cl | inactive
O=C(O)CCCc1ccc(N(CCCl)CCCl)cc1 | inactive
COC(C)(C)CCC[C@H](C)C/C=C/C(C)=C/C(=O)OC(C)C | inactive
O=P1(NCCCl)OCCCN1CCCl (stereo not drawn) | inactive
O=S(=O)(c1ccccc1)c1ccccc1 | inactive
Clc1ccc(-c2ccccc2)cc1 | inactive
Oc1cc(Cl)ccc1Cl | inactive

What follows are molecules tested on Collagen III, COL3A1 (gene 1281) (assay: BSK_MyoF_CollagenIII: BioMAP Diversity Plus: MyoF Assay for Collagen III Biomarker Activity (AID 2284239)). Conditions: primary human lung fibroblasts.
Method in brief: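 Compounds are added to primary human lung fibroblasts and left for 24 hours. Collagen III is then quantified by ELISA. Analysis takes DMSO as baseline and fits increases in signal.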

Structure (SMILES) | outcome | AC50
Nc1ccc(-c2ccc(N)c(N)c2)cc1N | inactive | –
O=c1[nH]c(Cl)c(Cl)cc1Cl | inactive | –
O=C(O)CCCc1ccc(N(CCCl)CCCl)cc1 | inactive | 20 µM (active)
COC(C)(C)CCC[C@H](C)C/C=C/C(C)=C/C(=O)OC(C)C | inactive | –
O=P1(NCCCl)OCCCN1CCCl (stereo not drawn) | inactive | –
O=S(=O)(c1ccccc1)c1ccccc1 | inactive | –
Clc1ccc(-c2ccccc2)cc1 | inactive | –
Oc1cc(Cl)ccc1Cl | inactive | –

What follows are molecules tested on Interleukin 17F (IL17F), IL17F (gene 112744) (assay: BSK_BT_xIL17F: BioMAP Diversity Plus: BT Assay for Interleukin 17F (IL17F) Biomarker Activity (AID 2284243)). Conditions: primary human B cells with PBMC.
Method in brief: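 Measures secreted IL-17F from a human B cell plus PBMC co-culture at 24 h post-dose by Luminex xMAP, with DMSO defining baseline activity.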

Structure (SMILES) | AC50 | outcome
Nc1ccc(-c2ccc(N)c(N)c2)cc1N | 23.6 µM (active) | –
O=c1[nH]c(Cl)c(Cl)cc1Cl | – | inactive
O=C(O)CCCc1ccc(N(CCCl)CCCl)cc1 | 20 µM (active) and 15.2 µM (active) | –
COC(C)(C)CCC[C@H](C)C/C=C/C(C)=C/C(=O)OC(C)C | 24.4 µM (active) | –
O=P1(NCCCl)OCCCN1CCCl (stereo not drawn) | – | inactive
O=S(=O)(c1ccccc1)c1ccccc1 | – | inactive
Clc1ccc(-c2ccccc2)cc1 | – | inactive
Oc1cc(Cl)ccc1Cl | – | inactive

The molecules below were run on Actin alpha 1 (ACTA1), ACTA1 (gene 58) (assay: BSK_MyoF_ACTA1: BioMAP Diversity Plus: MyoF Assay for Actin alpha 1 (ACTA1) Biomarker Activity (AID 2284244)). Conditions: primary human lung fibroblasts.
Method in brief: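 Human lung fibroblasts (MyoF system) dosed with test chemical for 24 h; α-SMA measured by ELISA. Gain of signal fitted relative to DMSO negative control as baseline.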

Structure (SMILES) | AC50 | outcome
Nc1ccc(-c2ccc(N)c(N)c2)cc1N | 20 µM (active) | –
O=c1[nH]c(Cl)c(Cl)cc1Cl | – | inactive
O=C(O)CCCc1ccc(N(CCCl)CCCl)cc1 | – | inactive
COC(C)(C)CCC[C@H](C)C/C=C/C(C)=C/C(=O)OC(C)C | 30.9 µM (active) | –
O=P1(NCCCl)OCCCN1CCCl (stereo not drawn) | – | inactive
O=S(=O)(c1ccccc1)c1ccccc1 | – | inactive
Clc1ccc(-c2ccccc2)cc1 | – | inactive
Oc1cc(Cl)ccc1Cl | – | inactive

Each molecule was assayed on Interleukin 2 (IL2), IL2 (gene 3558) (assay: BSK_BT_xIL2: BioMAP Diversity Plus: BT Assay for Interleukin 2 (IL2) Biomarker Activity (AID 2284245)). Conditions: primary human B cells with PBMC.
Method in brief: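 Human B cells co-cultured with PBMC, exposed to test chemical for 24 h. Secreted IL-2 quantified by Luminex xMAP bead immunoassay; activity fitted in the positive direction relative to DMSO vehicle baseline.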

Structure (SMILES) | outcome | AC50
Nc1ccc(-c2ccc(N)c(N)c2)cc1N | inactive | –
O=c1[nH]c(Cl)c(Cl)cc1Cl | inactive | –
O=C(O)CCCc1ccc(N(CCCl)CCCl)cc1 | inactive | 35.5 µM (active)
COC(C)(C)CCC[C@H](C)C/C=C/C(C)=C/C(=O)OC(C)C | – | 28.4 µM (active)
O=P1(NCCCl)OCCCN1CCCl (stereo not drawn) | inactive | –
O=S(=O)(c1ccccc1)c1ccccc1 | inactive | –
Clc1ccc(-c2ccccc2)cc1 | inactive | –
Oc1cc(Cl)ccc1Cl | inactive | –

Each molecule was assayed on Basic fibroblast growth factor (bFGF), FGF2 (gene 2247) (assay: BSK_MyoF_bFGF: BioMAP Diversity Plus: MyoF Assay for Basic fibroblast growth factor (bFGF) Biomarker Activity (AID 2284246)). Conditions: primary human lung fibroblasts.
Method in brief: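 Human lung fibroblasts were dosed with chemicals and bFGF was quantified by ELISA 24 h later. Activity was fitted in the gain-of-signal direction relative to DMSO as negative control and baseline. Parallel SRB total-protein staining tracked overt cytotoxicity.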

Structure (SMILES) | outcome
Nc1ccc(-c2ccc(N)c(N)c2)cc1N | inactive
O=c1[nH]c(Cl)c(Cl)cc1Cl | inactive
O=C(O)CCCc1ccc(N(CCCl)CCCl)cc1 | inactive
COC(C)(C)CCC[C@H](C)C/C=C/C(C)=C/C(=O)OC(C)C | inactive
O=P1(NCCCl)OCCCN1CCCl (stereo not drawn) | inactive
O=S(=O)(c1ccccc1)c1ccccc1 | inactive
Clc1ccc(-c2ccccc2)cc1 | inactive
Oc1cc(Cl)ccc1Cl | inactive

Each molecule was assayed on Collagen IV, COL4A1 (gene 1282) (assay: BSK_MyoF_CollagenIV: BioMAP Diversity Plus: MyoF Assay for Collagen IV Biomarker Activity (AID 2284247)). Conditions: primary human lung fibroblasts.
Method in brief: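 Primary human lung fibroblasts were exposed to test chemicals and sampled 24 h after dosing. Collagen IV levels were measured by ELISA and fitted in the positive direction against DMSO as negative control and baseline.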

Structure (SMILES) | outcome
Nc1ccc(-c2ccc(N)c(N)c2)cc1N | inactive
O=c1[nH]c(Cl)c(Cl)cc1Cl | inactive
O=C(O)CCCc1ccc(N(CCCl)CCCl)cc1 | inactive
COC(C)(C)CCC[C@H](C)C/C=C/C(C)=C/C(=O)OC(C)C | inactive
O=P1(NCCCl)OCCCN1CCCl (stereo not drawn) | inactive
O=S(=O)(c1ccccc1)c1ccccc1 | inactive
Clc1ccc(-c2ccccc2)cc1 | inactive
Oc1cc(Cl)ccc1Cl | inactive

These molecules were tested on Plasminogen activator inhibitor-1 (PAI1), SERPINE1 (gene 5054) (assay: BSK_MyoF_PAI1: BioMAP Diversity Plus: MyoF Assay for Plasminogen activator inhibitor-1 (PAI1) Biomarker Activity (AID 2284256;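 on outcome: PAI-1 protein level measured by ELISA in fibroblast cultures; PAI-1 read 24 h after compound addition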)). Conditions: primary human lung fibroblasts.
Method in brief: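 Activity reflects increased PAI-1, determined by ELISA and compared with DMSO, in human lung fibroblasts treated for 24 h.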

Structure (SMILES) | outcome | AC50
Nc1ccc(-c2ccc(N)c(N)c2)cc1N | inactive | –
O=c1[nH]c(Cl)c(Cl)cc1Cl | inactive | –
O=C(O)CCCc1ccc(N(CCCl)CCCl)cc1 | inactive | 0.016 µM (active)
COC(C)(C)CCC[C@H](C)C/C=C/C(C)=C/C(=O)OC(C)C | inactive | –
O=P1(NCCCl)OCCCN1CCCl (stereo not drawn) | inactive | –
O=S(=O)(c1ccccc1)c1ccccc1 | inactive | –
Clc1ccc(-c2ccccc2)cc1 | – | 0.121 µM (active)
Oc1cc(Cl)ccc1Cl | – | 0.245 µM (active)
